Data on nine compounds can be found in PubChem BioAssay (Tox21).

Assay [1] is described as follows: qHTS assay for small molecule agonists of the p53 signaling pathway (AID 651631; calls by dose curve; note: nearly all actives have a fitted effect of over 15% in size; note: potency is the fitted concentration of half-maximal effect). The note with it: HCT-116 p53RE-bla reporter, beta-lactamase FRET ratio, 16 h; series mostly up to 73.3 µM. Summed up:
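We treat p53RE-bla HCT-116 cells with compounds for 16 h at 37 °C, add LiveBLAzer B/G FRET substrate for 2 h at room temperature, and measure fluorescence intensity.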
For orientation: Quantitative high-throughput screening tests each substance at several concentrations.

Assay [2] is described as follows: qHTS assay for small molecule agonists of the p53 signaling pathway - cell viability (AID 651633; calls by dose curve; note: nearly all actives have a fitted effect of over 30% in size). The following applies: p53RE-bla HCT-116 viability, ATP luminescence, 16 h; series mostly up to 83.3 µM. A digest of the protocol:
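p53RE-bla cells were treated with compound for 16 hours at 37 C. Cytotoxicity was then measured as CellTiter-Glo luminescence after 30 min at room temperature.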

Assay [3] can be described thus: qHTS assay for small molecules that induce genotoxicity in human embryonic kidney cells expressing luciferase-tagged ATAD5 - cell viability (AID 651634; calls by dose curve; note: nearly all actives have a fitted effect of over 25% in size; note: potency is the fitted concentration of half-maximal effect). The note with it: HEK293T ATAD5-luc cells viability, CellTiter-Fluor, 15.5 h; series mostly up to 83.3 µM. A digest of the protocol:
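HEK293T cells expressing luciferase-tagged ATAD5 were exposed to compound or DMSO for 15.5 hr at 37C, 5% CO2. Viability was then read as live-cell protease activity by CellTiter-Fluor fluorescence after 30 min at 37C.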

Assay [4] can be described thus: qHTS assay for small molecule disruptors of the mitochondrial membrane potential - cell viability (AID 720634; calls by dose curve; note: nearly all actives have a fitted effect of over 20% in size; note: potency is the fitted concentration of half-maximal effect). The following applies: HepG2 viability, ATP luminescence (CellTiter-Glo), 1 h; series mostly up to 83.2 µM. A digest of the protocol:
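HepG2 cells seeded overnight at 37 C, then exposed to compound or DMSO for 1 hr at 37 C, 5% CO2. m-MPI dye added, then CellTiter-Glo for 30 min at room temperature; viability read as ATP luminescence.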

Assay [5] in a line: qHTS assay for small molecule disruptors of the mitochondrial membrane potential (AID 720635). Note: potency is the fitted concentration of half-maximal effect. The note with it: HepG2 mitochondrial membrane potential, Mito-MPS dye ratio; series mostly up to 83.2 µM. A digest of the protocol: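 HepG2 cells exposed to compound 1 hr at 37C, then Mito-MPS dye 30 min. Ratio read of aggregate (540/590 nm) versus monomer (490/535 nm) fluorescence.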

Assay [6] can be described thus: qHTS assay to test for compound auto fluorescence at 590 nm (red) in HepG2 cells (AID 720674). The note with it: HepG2 autofluorescence, red 540/590 nm, 1 h; series mostly up to 91.3 µM. Summed up: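 Seeding: 2,000 HepG2 cells/well, MEM/10% FBS, overnight 37 C. Dosing: compound vs DMSO. Incubation: 1 hr, 37 C, 5% CO2. Read: fluorescence 540 ex/590 em, Rose Bengal sodium as red reference.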

Assay [7] is described as follows: qHTS assay to test for compound auto fluorescence at 535 nm (green) in HepG2 cells (AID 720675). The following applies: green autofluorescence 485/535 nm, 1 h; series mostly up to 91.3 µM.
The nature of assay [8]: qHTS assay to test for compound auto fluorescence at 460 nm (blue) in HEK293 cells (AID 720678). The note with it: blue autofluorescence 405/460 nm; series mostly up to 91.3 µM. A digest of the protocol: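 Auto fluorescence in the blue band was quantified as triamterene equivalency. HEK293 cells were seeded at 2,000/well, dosed after a 4-5 hr attachment, and kept overnight at 37C before the 405/460 nm reading.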

The nature of assay [9]: qHTS assay to test for compound auto fluorescence at 590 nm (red) in HEK293 cells (AID 720679). The following applies: red autofluorescence 540/590 nm; series mostly up to 91.3 µM. Summed up:
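Autofluorescence equivalency to Rose Bengal sodium, 540/590nm, in HEK293 cells exposed overnight to 23 nL compound per well.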

Assay [10] is described as follows: qHTS assay to test for compound auto fluorescence at 535 nm (green) in HEK293 cells (AID 720680). The note with it: green autofluorescence 485/535 nm; series mostly up to 91.3 µM.
Assay [11] is described as follows: qHTS assay to test for compound auto fluorescence at 460 nm (blue) in HEK293 cell free culture (AID 720681). The note with it: cell-free medium, autofluorescence 405/460 nm (blue); series mostly up to 91.3 µM. A digest of the protocol: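 Compounds were added to cell-free DMEM with 10% FBS and fluorescence read directly. The blue channel used 405 nm excitation and 460 nm emission, with triamterene as the reference fluorophore.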

A short description of assay [12]: qHTS assay to test for compound auto fluorescence at 535 nm (green) in HEK293 cell free culture (AID 720682). The note with it: cell-free medium, green autofluorescence 485/535 nm, hits give high values; series mostly up to 91.3 µM. Summed up: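 Green-channel intensity (Ex/Em 485/535 nm) was recorded from compound-treated wells containing only DMEM with 10% FBS. Fluorescein provided the equivalency standard.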

Assay [13] in a line: qHTS assay to test for compound auto fluorescence at 590 nm (red) in HEK293 cell free culture (AID 720683). The following applies: cell-free medium autofluorescence, Ex540/Em590 red; series mostly up to 91.3 µM. A digest of the protocol:
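Cell-free wells of DMEM with 10% FBS received compound, and intrinsic fluorescence was read at excitation/emission 540/590 nm. Values expressed as equivalence to Rose Bengal sodium.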

Assay [14] in a line: qHTS assay to test for compound auto fluorescence at 590 nm (red) in HepG2 cell free culture (AID 720684). The note with it: cell-free medium autofluorescence, red 540/590 nm; series mostly up to 91.3 µM. Summed up:
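Compound was pinned into wells holding MEM with 10% FBS and no cells, and red fluorescence was read at Ex/Em 540/590 nm. Signal is expressed as auto fluorescence equivalency relative to Rose Bengal sodium.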

Assay [15] can be described thus: qHTS assay to test for compound auto fluorescence at 535 nm (green) in HepG2 cell free culture (AID 720686). The following applies: Cell-free medium, green autofluorescence 485/535 nm; series mostly up to 91.3 µM.
A short description of assay [16]: qHTS assay to test for compound auto fluorescence at 460 nm (blue) in HepG2 cells (AID 720687). The note with it: autofluorescence 405/460 nm, 1 h; series mostly up to 91.3 µM. Summed up:
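HepG2 cells in MEM with 10% FBS, attached overnight at 37 C, were exposed to compound or DMSO for 1 hr at 37 C, 5% CO2. Blue fluorescence was read at 405/460 nm, with triamterene as reference fluorophore.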

Assay [17] concerns the target Glucocorticoid receptor (Homo sapiens) (UniProt P04150). In words: qHTS assay to identify small molecule agonists of the glucocorticoid receptor (GR) signaling pathway (AID 720691; active = well fitted activation curve with a large enough effect in the signal ratio in the repeat runs, not every such curve was filed as active; the % refers to the signal ratio). The following applies: GR-bla HeLa, beta-lactamase reporter ratio, 18 h; series mostly up to 62.4 µM. Summed up: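 GR-bla HeLa cells (beta-lactamase reporter under glucocorticoid response element) were plated 4 h at 37 C/5% CO2, given compounds in DMSO, and incubated 18 h at 37 C. LiveBLAzer B/G FRET substrate was added for 2 h at room temperature, then fluorescence intensity read.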

The nature of assay [18]: qHTS assay to test for compound auto fluorescence at 460 nm (blue) in HepG2 cell free culture (AID 720685). The note with it: Cell-free culture medium, blue autofluorescence 405/460 nm; series mostly up to 91.3 µM. A digest of the protocol: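 Compound (23 nL) or DMSO pinned into cell-free MEM with 10% FBS; blue fluorescence read at 405/460 nm excitation/emission, expressed as auto-fluorescence equivalency to triamterene.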

Assay [19] addresses Glucocorticoid receptor (Homo sapiens) (UniProt P04150). In words: qHTS assay to identify small molecule antagonists of the glucocorticoid receptor (GR) signaling pathway (AID 720692; active = well fitted inhibition curve with a large enough effect in the signal ratio in the repeat runs, not every such curve was filed as active; the % refers to the signal ratio). The following applies: GR-bla HeLa, beta-lactamase FRET ratio, dexamethasone-stimulated, 18 h; series mostly up to 58.5 µM. A digest of the protocol:
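GR-bla HeLa cells (beta-lactamase reporter under glucocorticoid response element) were pre-plated 4 h at 37 C, treated with compounds plus 5 nM dexamethasone (final) for 18 h, then read by LiveBLAzer B/G FRET fluorescence after 2 h.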

A short description of assay [20]: qHTS assay for small molecules that induce genotoxicity in human embryonic kidney cells expressing luciferase-tagged ATAD5 (AID 651632). Note: nearly all actives have a fitted effect of over 15% in size. The following applies: HEK293T ATAD5-luciferase induction, 16 h; series mostly up to 83.3 µM. Summed up: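 HEK293T cells carrying a luciferase reporter tagged to ATAD5 were exposed to compound or DMSO vehicle for 16 hr at 37C, 5% CO2. Amplite was added, and after 30 min at room temperature luciferase activity was read as a marker of ATAD5 induction.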

Several values for one entry are separate records, joined by “and”; a condition that tells them apart may be missing. Identical values can stand only once. Values without a mark were called inactive. Records with an inconclusive call do not appear. Activity calls are given as the source filed them. Unless noted, calls come from the whole dose curve; as a rule, active = well fitted curve in the direction sought with a large enough effect in the repeat runs; inconclusive = weak or mixed curves; inactive = no such curve, though single readings can be large; an effect the other way counts as inactive or inconclusive.

Chain of Glucocorticoid receptor (Homo sapiens) (P04150 whole entry, looked up): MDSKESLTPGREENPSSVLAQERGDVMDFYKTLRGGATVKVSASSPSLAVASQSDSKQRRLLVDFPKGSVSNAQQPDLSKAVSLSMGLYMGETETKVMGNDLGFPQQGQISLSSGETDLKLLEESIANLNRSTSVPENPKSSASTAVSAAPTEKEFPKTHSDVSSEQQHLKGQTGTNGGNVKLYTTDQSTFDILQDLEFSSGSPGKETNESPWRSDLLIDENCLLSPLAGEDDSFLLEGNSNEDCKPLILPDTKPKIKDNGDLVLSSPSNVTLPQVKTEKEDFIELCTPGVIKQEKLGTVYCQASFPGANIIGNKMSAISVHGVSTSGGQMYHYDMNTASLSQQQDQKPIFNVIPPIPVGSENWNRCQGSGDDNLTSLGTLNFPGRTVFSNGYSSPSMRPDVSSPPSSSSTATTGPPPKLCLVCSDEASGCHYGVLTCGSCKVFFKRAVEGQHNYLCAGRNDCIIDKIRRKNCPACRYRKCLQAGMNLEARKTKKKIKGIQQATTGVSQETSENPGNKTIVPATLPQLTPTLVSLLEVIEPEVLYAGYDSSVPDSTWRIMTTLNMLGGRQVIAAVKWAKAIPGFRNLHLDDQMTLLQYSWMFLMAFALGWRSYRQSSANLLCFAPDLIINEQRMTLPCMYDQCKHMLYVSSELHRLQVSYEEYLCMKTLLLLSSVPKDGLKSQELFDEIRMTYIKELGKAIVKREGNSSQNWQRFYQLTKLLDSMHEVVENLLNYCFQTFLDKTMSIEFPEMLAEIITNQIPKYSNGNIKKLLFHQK

Regarding `O=c1c(O)c(-c2ccc(O)cc2)oc2cc(O)cc(O)c12`, the Potency result in assay [1], in [2], in [3], in [4], in assay [8] and in [11] was “inactive” in each case. Also, the Potency result in [16] and in assay [17] was “inactive” each time. Further, in assay [5], the Potency is 3.84 µM (active) and 328 nM (active). The call in assay [6], in assay [7], in assay [9], in assay [10], in assay [12] and in assay [13] was inactive. Also, the outcome in assay [14] and in assay [15] was inactive.

On to `CCOC(=O)/C=C/C(=O)OCC`, for which the Potency entry in [1], in assay [2], in [3], in [4], in assay [5] and in [8] was “inactive” throughout. In addition, the Potency entry in assay [11], in [18], in [16], in assay [17] and in assay [19] was “inactive” throughout. For the same compound, the result in [7], in assay [9], in assay [10], in assay [12], in assay [13] and in assay [14] was inactive. In addition, in [15], the compound was classed as inactive.

In the case of `CC(O)c1ccccc1` (configuration not stated), the Potency result in [1], in assay [2], in assay [4], in assay [8], in [11] and in [16] was “inactive” throughout. In addition, the result in assay [7], in [9], in [10], in [12], in assay [13] and in assay [14] was inactive. Also, the call in assay [15] was inactive.

On to `Cc1ccc(OC(=O)c2ccccc2O)cc1`, for which the Potency result in assay [1], in assay [2], in assay [4], in assay [5], in assay [8] and in [11] was “inactive” each time. The Potency result in [18], in [16] and in assay [17] was “inactive” each time. For the same compound, the result in assay [6], in assay [7], in assay [9], in [10], in [12] and in assay [13] was inactive. For the same compound, the call in assay [14] and in assay [15] was inactive.

Turning to `CC/C=C1/OC(=O)c2ccccc21`, the Potency entry in [1], in assay [2], in assay [3], in assay [4], in assay [5] and in [8] was “inactive” in each case. The Potency result in assay [11], in [18], in assay [16], in [17] and in assay [19] was “inactive” in each case. In addition, the compound was classed as inactive in [6], in assay [7], in assay [9], in assay [10], in assay [12] and in assay [13]. Besides, the call in assay [14] and in assay [15] was inactive.

Turning to `Cc1ccc(CO)cc1`, the Potency entry in [1], in assay [2], in [3], in assay [4], in assay [5] and in assay [8] was “inactive” in each case. Besides, the Potency entry in [11], in assay [18], in assay [16], in assay [17] and in assay [19] was “inactive” in each case. Further, the call in assay [6], in assay [7], in [9], in [12], in assay [13] and in [14] was inactive. For the same compound, the result in [15] was inactive.

Consider `CN1C(=O)N(c2ccccc2Br)Cc2cnc(Nc3ccc4c(c3)OCC(CO)O4)nc21` (configuration not stated), for which the Potency is 19.3 µM (active) in assay [1], 54.5 µM (active) in assay [3], 48.6 µM (active) in [4] and 24.3 µM (active) in assay [5]. For the same compound, the Potency entry in [20], in assay [8], in [11], in [18] and in [16] was “inactive” in each case. For the same compound, the result in [6], in assay [7], in assay [9], in assay [10], in [12] and in assay [13] was inactive. For the same compound, the compound was called inactive in assay [14] and in assay [15].

Turning to `O=[N+]([O-])c1ccc(Nc2ccc(Nc3ccccc3)c(S(=O)(=O)O)c2)c([N+](=O)[O-])c1`, the Potency entry in assay [1], in assay [20], in assay [2], in assay [4], in assay [8] and in assay [11] was “inactive” each time. In addition, the Potency entry in assay [18], in [16] and in assay [17] was “inactive” in each case. Moreover, the compound was called inactive in assay [6], in assay [7], in [9], in [12], in assay [13] and in assay [14]. Moreover, the compound was called inactive in assay [15].

Take `O=C=Nc1cccc(C(F)(F)F)c1`: the Potency result in [1], in [2], in assay [3], in assay [8], in assay [11] and in [18] was “inactive” each time. The Potency entry in assay [16] and in [17] was “inactive” each time. Moreover, the Potency in [5] is 2.15 µM (active). Moreover, the compound was called inactive in [6], in assay [7], in assay [9], in [10], in assay [12] and in assay [13]. In addition, the result in [14] and in assay [15] was inactive.
